The nature of experiment [1]: HepG2 liver cancer cell viability effects, profiling panel, resazurin fluorescence, 24 h, PK04 Diversity Set (AID 1172). Note: test concentration not given here. To be noted: higher = more signal. (Alamar Blue is a resazurin reagent that responds to reducing activity.)
A short description of experiment [2]: basal S. cerevisiae growth modulation, no modifier, primary screen, OD600, strain BY4716, 24 h, basal condition (AID 1173). As to conditions: OD600, 24 h, higher = more signal, called active from +8 up or from −8 down.
A short description of experiment [3]: MM1S myeloma cell viability, profiling panel, resazurin fluorescence, basal, 24 h, PK04 Diversity Set (AID 1174).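 Note: MM1S multiple myeloma cell line; test concentration not given here.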 As to conditions: higher = more signal, called active from +8 up or from −8 down.
Experiment [4] concerns the target Dihydroorotate dehydrogenase (quinone), mitochondrial (Plasmodium falciparum (isolate 3D7)) (UniProt Q08210). Put plainly: PfDHODH enzyme inhibitors, primary screen, biochemical, C-terminal His tag, absorbance 600 nm (AID 1175).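 Note: recombinant parasite enzyme with a five histidine tag at its C terminus; test concentration not given here.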 To be noted: DCIP absorbance 600 nm, higher = more signal, called active from +8 up or from −8 down.
Experiment [5] is described as follows: P. aeruginosa biofilm formation inhibitors, primary screen, strain PAO1, LB-PBS medium, absorbance 600 nm (AID 1176). Note: test concentration not given here. As to conditions: P. aeruginosa PAO1 growth/biofilm, A600, 12 h; higher = more signal.
Experiment [6] in a line: S. cerevisiae RM11-1a growth modifiers, primary screen, strain RM11-1a, OD600, basal, 24 h (AID 1177).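 Note: cultures grown under basal conditions with no added stressor; test concentration not given here.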 To be noted: OD600, 24 h, higher = more signal, called active from +8 up or from −8 down.
Experiment [7] is described as follows: E. coli acrAB mutant growth effects, primary screen, E. coli filamentation inducers, strain DRC39, OD650, 24 h (AID 1178).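 Note: growth measured as culture turbidity by optical density at 650 nm; test concentration not given here.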 To be noted: higher = more signal, called active from +8 up or from −8 down.
Experiment [8] in a line: E. coli acrAB mutant growth effects, primary screen, E. coli filamentation inducers, strain DRC39, OD650, 48 h (AID 1179).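 Note: screen aims at cell division blockers that make cells filament.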 As to conditions: E. coli DRC39 delta-acrAB growth, higher = more signal, called active from +8 up or from −8 down.
Experiment [9] is described as follows: RPMI8226 myeloma cell viability, profiling panel, resazurin fluorescence, basal, 24 h, PK04 Diversity Set (AID 1180).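 Note: RPMI8826 multiple myeloma cell line at 5000 cells per well; test concentration not given here.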 To be noted: higher = more signal.
For experiment [10], the target named is E3 ubiquitin-protein ligase XIAP (Homo sapiens) (UniProt P98170). Description: XIAP binders, primary screen, biophysical, small-molecule microarray, fluorescence 635 nm (AID 1181).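 Note: score merges 667 nm emission and signal to noise over triplicate slides.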 To be noted: small-molecule microarray binding, higher = more signal.

Structures are written as SMILES. Active and inactive are the calls of the source. Unless noted, the rule behind the calls is not given here.

Dihydroorotate dehydrogenase (quinone), mitochondrial (Plasmodium falciparum (isolate 3D7)), sequence (Q08210 whole entry, looked up): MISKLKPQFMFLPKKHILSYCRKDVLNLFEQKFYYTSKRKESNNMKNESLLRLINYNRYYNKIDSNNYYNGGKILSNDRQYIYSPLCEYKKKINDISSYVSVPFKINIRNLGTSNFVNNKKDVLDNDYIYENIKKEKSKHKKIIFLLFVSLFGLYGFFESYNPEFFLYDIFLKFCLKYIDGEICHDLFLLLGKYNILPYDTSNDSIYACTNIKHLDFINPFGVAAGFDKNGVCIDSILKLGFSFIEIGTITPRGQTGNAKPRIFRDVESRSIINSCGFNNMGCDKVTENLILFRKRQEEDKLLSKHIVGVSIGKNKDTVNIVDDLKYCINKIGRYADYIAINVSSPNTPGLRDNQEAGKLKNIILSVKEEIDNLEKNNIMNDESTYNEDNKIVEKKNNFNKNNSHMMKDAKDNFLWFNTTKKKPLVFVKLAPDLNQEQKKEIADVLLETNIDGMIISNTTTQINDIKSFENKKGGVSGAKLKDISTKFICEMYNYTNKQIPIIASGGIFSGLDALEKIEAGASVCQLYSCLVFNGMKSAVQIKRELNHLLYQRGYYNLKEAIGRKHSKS
E3 ubiquitin-protein ligase XIAP (Homo sapiens), sequence (P98170 whole entry, looked up): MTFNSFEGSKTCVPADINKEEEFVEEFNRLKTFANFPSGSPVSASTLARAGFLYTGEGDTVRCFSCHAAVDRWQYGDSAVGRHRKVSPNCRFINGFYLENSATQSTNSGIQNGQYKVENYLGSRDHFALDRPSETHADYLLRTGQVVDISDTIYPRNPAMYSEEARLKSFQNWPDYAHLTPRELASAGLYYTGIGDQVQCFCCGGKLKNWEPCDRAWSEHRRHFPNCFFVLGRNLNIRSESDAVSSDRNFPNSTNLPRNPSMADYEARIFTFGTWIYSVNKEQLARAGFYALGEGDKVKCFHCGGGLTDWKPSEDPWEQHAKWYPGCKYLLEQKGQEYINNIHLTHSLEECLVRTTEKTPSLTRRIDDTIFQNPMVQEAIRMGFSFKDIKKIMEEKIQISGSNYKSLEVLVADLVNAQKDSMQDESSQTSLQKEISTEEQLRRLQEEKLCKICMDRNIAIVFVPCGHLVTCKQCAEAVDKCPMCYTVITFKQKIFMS

As for `CN1C(=O)C2C(C1=O)C1C=C(CCCO)C2C(c2cccs2)N1C` (stereo not given), the z-score is -0.341 in experiment [1]; -0.37 (inactive) in [2]; -0.739 (inactive) in [3]; -0.146 (inactive) in [5]; 0.185 (inactive) in experiment [6]; 0.469 (inactive) in [7]. The z-score in experiment [8] was 0.742 (inactive); in experiment [9] it was -0.626. The results for the composite z-score in experiment [4] and in [10] were -1.36 (inactive) and -0.412, respectively.

With `Cc1ccc(S[C@]2(C(=O)NCc3ccccc3)CC(=O)N(Cc3ccccc3)[C@@H]2c2ccc(CO)cc2)cc1`, the z-score was -0.345 in [1]; -0.27 (inactive) in experiment [2]; 0.0206 (inactive) in experiment [3]; 0.429 (inactive) in experiment [5]; 0.265 (inactive) in experiment [6]; -0.037 (inactive) in [7]. Also, the z-score in [8] is -0.472 (inactive); in [9] it was -0.0925. In addition, the composite z-score is -0.465 (inactive) in experiment [4] and -0.121 in experiment [10].

Consider `COC(=O)[C@@]1(Cc2ccccc2)[C@H]2c3cc(C(=O)N(C)C)n(Cc4cc(C)n(C)n4)c3C[C@H]2CN1C(=O)c1ccccc1`, for which the z-score in [1] is -1.03; in [2], 0.289 (inactive); in experiment [3], -0.99 (inactive); in [5] it was 0.687 (inactive); in experiment [6], -0.211 (inactive); in experiment [7], -1.12 (inactive). The z-score in [8] was -0.944 (inactive); in experiment [9], -0.566. The results for the composite z-score in [4] and in [10] were -0.857 (inactive) and 0.0737, respectively.

For the compound `O=C1OCCC=C[C@H]2OC34C=CCN(c5ccc6ccccc6c5)C(=O)[C@H]3N(CCCCCO)C(=O)[C@@H]4C12` (stereo not given in full), the z-score is 1.32 in experiment [1]; -0.805 (inactive) in [2]; 0.835 (inactive) in experiment [3]; 0.357 (inactive) in experiment [5]; -0.403 (inactive) in experiment [6]; 1.61 (inactive) in experiment [7]. Moreover, the values for the z-score in experiment [8] and in experiment [9] were 1.74 (inactive) and 1.28, respectively. Moreover, the composite z-score was -0.556 (inactive) in experiment [4] and -0.174 in [10].

As for `CCCN1C(=O)[C@]2(COC(c3ccc(OCCCO)cc3)=N2)Cc2ccccc21`, the z-score is 0.0036 in [1]; -1.69 (inactive) in experiment [2]; -0.543 (inactive) in experiment [3]; -0.152 (inactive) in experiment [5]; 0.235 (inactive) in experiment [6]; -0.011 (inactive) in experiment [7]. Besides, the z-score in experiment [8] was -0.0774 (inactive); in experiment [9] it was -0.454. The composite z-score in [4] is -0.238 (inactive); in [10], -0.195.

Regarding `O=C(NCc1ccccc1)[C@]1(CCS(=O)(=O)c2ccccc2)N=C(c2ccc(OCCCO)cc2)O[C@@H]1c1ccccc1`, the z-score in [1] was 0.0669; in experiment [2] it was 1.08 (inactive); in experiment [3], -0.866 (inactive); in experiment [5] it was 0.0937 (inactive); in experiment [6], 1.91 (inactive); in experiment [7], 0.79 (inactive). The z-score in experiment [8] was 1.05 (inactive); in experiment [9] it was 0.253. The composite z-score was -0.549 (inactive) in [4] and 0.323 in [10].

For `CCC(CC)C(O)C1C=CC2C(=O)N(c3ccccc3)C(=O)C2N1Nc1ccc(C#N)cc1` (stereo not given), the z-score in experiment [1] was -0.813; in experiment [2], -0.174 (inactive); in experiment [3] it was -0.253 (inactive); in experiment [5] it was 1.55 (inactive); in experiment [6], -0.358 (inactive); in [7] it was -0.698 (inactive). For the same compound, the figures for the z-score in experiment [8] and in experiment [9] were 0.133 (inactive) and -0.308, respectively. Moreover, the composite z-score was -1.69 (inactive) in experiment [4] and -0.101 in experiment [10].

Regarding `C=CCC(OC(C)=O)[C@@H]1[C@@H](N(Cc2cccc3ccccc23)C(=O)c2cccc3ccccc23)c2cc(OCCCO)ccc2N1C(=O)c1ccc2ccccc2n1` (stereo not given in full), the z-score in experiment [1] is -0.0111; in experiment [2], -0.337 (inactive); in [3] it was -0.388 (inactive); in experiment [5], -0.334 (inactive); in experiment [6] it was -0.929 (inactive); in [7], 0.854 (inactive). Also, the figures for the z-score in [8] and in [9] were 0.424 (inactive) and -0.0685, respectively. Moreover, the composite z-score in experiment [4] is -0.747 (inactive); in experiment [10], -0.124.

As to `CCOC(=O)C[C@H]1[C@H](OC(=O)c2ccc(C(=O)c3ccccc3)cc2)[C@@H](NC(=O)C2CCCCC2)c2cc(OCCCO)ccc2N1C(=O)c1ccccc1`, the z-score in [1] is -0.341; in experiment [2], -0.153 (inactive); in experiment [3], -0.239 (inactive); in experiment [5], 0.0186 (inactive); in experiment [6], -0.3 (inactive); in [7] it was -0.715 (inactive). In addition, the z-score in experiment [8] was -0.549 (inactive); in [9] it was -0.125. The values for the composite z-score in [4] and in experiment [10] were -1.06 (inactive) and -0.145, respectively.

Turning to `CCOC(=O)C1=CC[C@@H](c2ccccc2)N(S(=O)(=O)c2ccc(C)cc2)[C@H]1C(=O)OCC`, the z-score in experiment [1] was -0.0229; in experiment [2], 1.45 (inactive); in experiment [3], -0.424 (inactive); in experiment [5], -0.0196 (inactive); in experiment [6], 0.482 (inactive); in experiment [7], -0.0018 (inactive). In addition, the z-score in [8] is 0.237 (inactive); in [9] it was -0.904. For the same compound, the composite z-score in [4] was -0.103 (inactive); in experiment [10], -0.052.

As to `O=C1OCC=C[C@H]2OC34C=CCN(c5ccc(Cl)cc5)C(=O)[C@H]3N(CCCCCCO)C(=O)[C@@H]4[C@@H]12` (stereo not given in full), the z-score in experiment [1] was 0.82; in experiment [2], -0.69 (inactive); in [3], 0.975 (inactive); in experiment [5] it was -0.497 (inactive); in [6], -0.146 (inactive); in experiment [7], 0.571 (inactive). The z-score in [8] is 0.916 (inactive); in experiment [9], 1.01. The composite z-score in [4] was -1.47 (inactive); in experiment [10], -0.138.

Regarding `COCCOC(=O)N1C(=O)[C@@]2(c3cc(C#CC4(O)CCCCCC4)ccc31)[C@H](C(=O)N1CCCCCCC1)[C@H]1C(=O)O[C@H](c3ccccc3)[C@H](c3ccccc3)N1[C@@H]2c1ccccc1OCCO`, the z-score in [1] is -0.449; in experiment [2], 0.71 (inactive); in experiment [3], -0.297 (inactive); in experiment [5], 1.07 (inactive); in experiment [6], 2.36 (inactive); in [7], -1.49 (inactive). The z-score in [8] was -1.16 (inactive); in experiment [9], -0.432. Also, the composite z-score in experiment [4] is 0.969 (inactive); in experiment [10], 0.026.
